# According to PubChem BioAssay:
# The source made the active and inactive calls. No rule for the calls is given here.
# Assay: Brca1-Bard1 BiLC signal decrease – luminescence, single concentration, counter-screen for Mdm2/MdmX interaction inhibitor project, confirmation (AID 504668)
# Settings: Brca1/Bard1 bimolecular luciferase complementation counterscreen, at 8 µM, active compounds read high
row,SMILES,inhibition
1,O=C(CN1C(=O)/C(=C/c2ccccc2)SC1=S)N1CCN(CCc2ccccn2)CC1,24.3% (active)
2,O=C1c2ccccc2NC(c2ccc(Cl)cc2Cl)N1O (stereo not drawn),30.7% (active)
3,C=C1CCC2[C@](C)(CO)[C@H](O)CC[C@@]2(C)[C@@H]1C/C=C1\C(=O)OC[C@H]1O (stereo partly drawn),27.2% (active)
4,Cc1cc(SCC(=O)N/N=C/c2ccc(O)cc2O)nc2ccccc12,32.4% (active)
5,Cc1cc(C)n(-c2ccc3cccc(NS(C)(=O)=O)c3n2)n1,32.1% (active)
6,O=C(Nc1ccc(Cl)c([N+](=O)[O-])c1)C(Sc1ccccc1)c1ccccc1 (stereo not drawn),24.1% (active)
7,CCN(CC)c1ccc(/C=N/NC(=O)CCC(=O)NCc2ccccc2)c(O)c1,33.7% (active)
8,C/C(=N\NC(=O)c1nnn(-c2nonc2N)c1CN(C)c1ccccc1)c1ccccc1O,30.5% (active)
9,COc1ccc([C@@H]2[C@@H]3C(=O)N(C(C)(C)C)C(=O)[C@@H]3[C@]3(CC(C)C)C(=O)N(c4ccc(C(F)(F)F)cc4)C(=O)N23)cc1,35% (active)
10,CS(=O)(=O)Nc1ccccc1C(=O)Nc1cc(Cl)cc(Cl)c1,28.3% (active)
11,O=C(Nc1ccc(Cl)cc1)Nc1ccc(Cl)c(Cl)c1,26.8% (active)
12,CC[C@@H](C(=O)[C@@H](C)[C@@H](O)[C@H](C)CCc1ccc(C)c(O)c1C(=O)O)[C@H]1O[C@](CC)([C@H]2CC[C@](O)(CC)[C@H](C)O2)C[C@@H]1C,35.2% (active)
13,Cc1cc(C)c2nc(N3CCC(C(=O)NCCCN4CC(C)CC(C)C4)CC3)sc2c1 (stereo not drawn),32.3% (active)
